Several values for one entry are separate records, joined by “and”; a condition that tells them apart may be missing. Identical values can stand only once. In all, about 5,500 compounds went through this assay and about 2,000 (36%) were called active. Not shown: some 18% with an inconclusive outcome. Rule as the data show it: active = normalized growth mostly below about 0.91 (no sharp cut-off); inconclusive = no clear call, values can overlap the other calls; inactive = mostly above about 0.92. The list shows a part of the results.
Assay: chemical genetic growth profiling, strain panel (AID 1159580);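 also: tested at 20 µM; growth read once vehicle control cultures reached saturation at 30 °C; 1 = growth at the plate median or of vehicle wells; lower values mean less growth of the strain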
Conditions: S. cerevisiae deletion strains, growth OD

Measured: normalized growth

O=C1CCCN1CC#CCN1CCCC1
inactive: locus YAL013W, strain DEP1, hits give low values 1.02 and 1.01 | locus YAL021C, strain ccr4, hits give low values 1.01 | locus YAL026C, strain drs2, hits give low values 1.03 | locus YAL030W, strain snc1, hits give low values 1.02 | locus YAL040C, strain CLN3, hits give low values 1.01 | locus YBL061C, strain skt5, hits give low values 1.02 | locus YBR009C, strain hhf1, hits give low values 1.01 | locus YBR021W, strain FUR4, hits give low values 0.985 and 1.01 | locus YBR023C, strain chs3, hits give low values 1.02 | locus YBR171W, strain sec66, hits give low values 1.02 | locus YBR229C, strain ROT2, hits give low values 1 and 1.01 | locus YBR231C, strain swc5, hits give low values 1.03 | locus YBR279W, strain paf1, hits give low values 1.01 | locus YCL011C, strain gbp2, hits give low values 1.02 | locus YCL016C, strain dcc1, hits give low values 1.02 | locus YCL029C, strain bik1, hits give low values 1.01 and 1.02 | locus YCL061C, strain MRC1 (second series), hits give low values 1 | locus YCL069W, strain vba3, hits give low values 1.02 | locus YCR088W, strain abp1, hits give low values 1.03 | locus YDL005C, strain med2, hits give low values 1.03 | locus YDL035C, strain GPR1, hits give low values 1 and 1.03 | locus YDL040C, strain nat1, hits give low values 1.01 | locus YDL074C, strain BRE1, hits give low values 0.994 and 1.02 | locus YDL101C, strain DUN1, hits give low values 0.997 and 1.01 | locus YDL134C, strain PPH21, hits give low values 1.01 | locus YDL185W, strain tfp1, hits give low values 1.03 and 1.01 | locus YDL192W, strain arf1, hits give low values 1.01 and 1.02 | locus YDR001C, strain nth1, hits give low values 1.02 | locus YDR069C, strain doa4, hits give low values 1.03 | locus YDR101C, strain arx1, hits give low values 0.979 and 1.01 | locus YDR137W, strain rgp1, hits give low values 1.03 | locus YDR150W, strain NUM1, hits give low values 1.01 and 1 and 1.02 | locus YDR159W, strain sac3, hits give low values 0.999 | locus YDR162C, strain NBP2, hits give low values 1.02 and 1.01 | locus YDR195W, strain ref2 1.02 | locus YDR297W, strain sur2, hits give low values 1.02 | locus YDR318W, strain mcm21, hits give low values 1.01 and 1.02 | locus YDR334W, strain swr1, hits give low values 1.02 | locus YDR335W, strain msn5, hits give low values 1.02 | locus YDR363W, strain ESC2, hits give low values 1.01 | locus YDR388W, hits give low values 1.01 | locus YDR392W, strain spt3, hits give low values 1.01 | locus YDR502C, strain sam2, hits give low values 1.02 and 1.01 | locus YEL003W, strain gim4, hits give low values 1.02 | locus YEL037C, strain rad23, hits give low values 1.02 | locus YEL061C, strain CIN8 (second series), hits give low values 1.02 | locus YEL061C, strain CIN8, hits give low values 1 | locus YER002W, strain NOP16, hits give low values 0.985 | locus YER015W, strain faa2, hits give low values 1.02 | locus YER016W, strain bim1, hits give low values 1.01 | locus YER110C, hits give low values 1.02 | locus YER111C, strain swi4, hits give low values 1.03 | locus YER155C, strain BEM2 (second series), hits give low values 1.03 | locus YER155C, strain BEM2, hits give low values 0.994 and 1.01 | locus YER167W, strain BCK2, hits give low values 1 and 1.02 | locus YFR010W, strain ubp6, hits give low values 1.03 | locus YGL078C, strain dbp3, hits give low values 1.02 and 0.999 | locus YGL086W, strain mad1, hits give low values 0.999 and 1.03 | locus YGL167C, strain pmr1, hits give low values 1.01 | locus YGL173C, strain kem1, hits give low values 1.01 | locus YGL227W, strain vid30, hits give low values 1.02 | locus YGL240W, strain doc1, hits give low values 1.02 | locus YGL248W, strain PDE1, hits give low values 1.02 and 1.01 | locus YGL253W, strain hxk2, hits give low values 1.02 | locus YGR078C, strain PAC10, hits give low values 1 and 0.996 and 1.01 | locus YGR135W, strain pre9, hits give low values 1.04 and 0.991 | locus YGR229C, strain SMI1, hits give low values 1 | locus YGR252W, strain gcn5, hits give low values 1.1 and 1.03 | locus YHR013C, strain ard1, hits give low values 1.04 | locus YHR027C, strain rpn1, hits give low values 1.02 | locus YHR030C, strain SLT2, hits give low values 1.01 and 1.02 | locus YHR079C, strain IRE1 (second series), hits give low values 1.01 and 1.02 | locus YHR079C, strain IRE1, hits give low values 1.02 | locus YHR094C, strain hxt1, hits give low values 1.01 | locus YHR129C, strain ARP1, hits give low values 1 | locus YHR142W, strain chs7, hits give low values 1.05 | locus YHR200W, strain rpn10, hits give low values 1.01 and 1.02 | locus YIL066C, strain RNR3, hits give low values 1.02 and 1.03 | locus YIL073C, strain SPO22, hits give low values 1.06 and 1.1 | locus YIL125W, strain kgd1, hits give low values 1 and 1.01 | locus YIR030C, strain dcg1, hits give low values 1.01 and 1.02 | locus YJL092W, strain hpr5, hits give low values 1.01 | locus YJL095W, strain BCK1 (second series), hits give low values 1.02 | locus YJL095W, strain BCK1, hits give low values 1 and 1.03 and 0.996 | locus YJL115W, strain asf1, hits give low values 1.04 | locus YJL129C, strain trk1, hits give low values 1.04 | locus YJL134W, strain LCB3, hits give low values 1.01 | locus YJL154C, strain vps35, hits give low values 1.01 | locus YJL164C, strain tpk1, hits give low values 1.02 | locus YJL166W, strain qcr8, hits give low values 1.02 | locus YJL168C, strain set2, hits give low values 1 and 1.02 | locus YJL187C, strain SWE1 (second series), hits give low values 0.999 and 1 | locus YJL187C, strain SWE1, hits give low values 1.02 | locus YJR043C, strain POL32, hits give low values 1 and 1.02 | locus YJR066W, strain TOR1, hits give low values 0.971
